What was measured:
Details in all cases: concentration: 1 μM, replicates: in singlicate; n = 1
PIK3CG = system: PIK3CG
PIK4CB = system: T1, PIK4CB
T1 construct: gene PI4KB

PIKFYVE = system: PIKFYVE
PIM1 = system: PIM1
PIM2 = system: PIM2
PIM3 = system: PIM3
PIP5K1A = system: PIP5K1A
PIP5K1C = system: PIP5K1C
PIP5K2B = system: PIP5K2B
PIP5K2C = system: T2, PIP5K2C
T2 construct: gene PIP4K2C
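Also: KINOMEscan kinase panel screen.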

Row | SMILES | %Inh (PIK3CG) [%] | %Inh (PIK4CB) [%] | %Inh (PIKFYVE) [%] | %Inh (PIM1) [%] | %Inh (PIM2) [%] | %Inh (PIM3) [%] | %Inh (PIP5K1A) [%] | %Inh (PIP5K1C) [%] | %Inh (PIP5K2B) [%] | %Inh (PIP5K2C) [%]
1 | COc1cccc(-n2cnc3c(N)ncnc32)c1 [SKF-97416] | 44 | 41 | 41 | 20 | 14 | 24 | 2 | 13 | 0 | 0
2 | O=C(Nc1ccc2c(c1)OCO2)NC1CCN(c2ccnc(NCc3ccc(F)cc3)n2)CC1 [GSK1379859] | 0 | 2 | 0 | 8 | 0 | 0 | 0 | 19 | 2 | 0
3 | COc1ccc(-c2cc3c(C)nc(N)nc3n([C@H]3CC[C@H](O)CC3)c2=O)cn1 | 100 | 93.9 | 45 | 5 | 0 | 6 | 2 | 0 | 2 | 38
4 | COc1cc(Nc2ccnc3ccc(C(F)(F)F)cc23)cc(OC)c1OC [GW577382] | 0 | 0 | 0 | 2 | 0 | 0 | 0 | 54 | 10 | 50

Reference: article PMC5540273 (PLoS ONE, 2017)
